# Results published in PubChem BioAssay (NCI).
# Compounds without any hit were thinned out: in the full panel of roughly 83,000, 20% have a hit.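 Values shown are percent growth following 48 h exposure of cells in 96-well plates to a single concentration of compound; below 10 was considered active.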 Unmarked numbers belong to inactive results. Active and inactive are the calls of the source.
# Legend:
# Assay in all cases: NCI-60 one-dose screen, 48 h (100 = growth as untreated, 0 = no growth, -100 = all killed)
# Details in all cases: 10 µM unless noted
# [1] = system: HCT-15 colon
# [2] = system: HT29 colon
# [3] = system: SNB-75 CNS
# [4] = system: SNB-19 CNS
# [5] = system: U251 CNS
# [6] = system: PC-3 prostate
# [7] = system: SK-MEL-5 melanoma
# [8] = system: UACC-62 melanoma
# [9] = system: LOX IMVI melanoma
# [10] = system: SK-MEL-28 melanoma
# [11] = system: SK-MEL-2 melanoma
# [12] = system: EKVX NSCLC
# [13] = system: SN12C renal
# [14] = system: UO-31 renal
# [15] = system: TK-10 renal
# [16] = system: ACHN renal
# [17] = system: CAKI-1 renal
# [18] = system: A498 renal
# [19] = system: CCRF-CEM leukemia
# [20] = system: MOLT-4 leukemia
SMILES,growth [1],growth [2],growth [3],growth [4],growth [5],growth [6],growth [7],growth [8],growth [9],growth [10],growth [11],growth [12],growth [13],growth [14],growth [15],growth [16],growth [17],growth [18],growth [19],growth [20]
CCc1ccc(SC2c3ccc(N(CC)CC)cc3Oc3nc(N)c(C#N)c(N)c32)cc1 (stereo not drawn),-88% (active),-54.6% (active),12.7%,-95.1% (active),-71.3% (active),-74% (active),-97% (active),-32.7% (active),-86.6% (active),-18.7% (active),-48.2% (active),-54.8% (active),-32.9% (active),-98.8% (active),-18% (active),-53.7% (active),-46.7% (active),-8.49% (active),-23.7% (active),-8.26% (active)
CCNC(=O)N1CCc2cc(OC)c(OCCc3ccc(OC)c(N)c3)cc2C1c1cc(C)c(C)cc1C (stereo not drawn),14.7%,21.9%,22.1%,34.6%,28.4%,36.7%,27.7%,23.1%,7.03% (active),44.7%,33.2%,58.3%,39.4%,38.4%,68%,32.5%,30.1%,20%,46.7%,32.3%
O=C(Nc1ccc2c(ccn2Cc2ccccn2)c1)c1ccnnc1,111%,103%,56%,102%,108%,91.4%,98.9%,86.3%,101%,108%,102%,75.6%,70.2%,58.8%,60.2%,97.3%,65.9%,56.8%,,115%
O=C(CN1CCN(c2cc(=O)n(-c3ccccc3)c3ccccc23)CC1)Nc1cccc(C(F)(F)F)c1,48.5%,70.8%,65.5%,70.9%,71.6%,42.1%,14.4%,57.2%,66.1%,75.1%,92%,42.9%,75.9%,33%,74.4%,58.5%,56.9%,52.9%,53.4%,34.8%
C=CC(=O)N1CCC=C(c2cc3c(N[C@H](C)c4ccccc4)ncnc3[nH]2)C1,73.2%,66.5%,3.25% (active),77.1%,84.2%,68.9%,85.7%,68.5%,57.5%,91.6%,89.7%,28.1%,29.3%,20.5%,-5.86% (active),6.81% (active),14.4%,-27.8% (active),,93.4%
O=C(CN1CCN(c2cc(=O)n(-c3ccccc3)c3ccccc23)CC1)Nc1nc(-c2ccccc2)cs1,25.2%,73%,71.6%,85.2%,59.2%,32.5%,5.29% (active),63.9%,49.4%,71.2%,88.9%,45.5%,82.1%,41.6%,97.7%,63.8%,61.4%,66.2%,39.6%,17.8%
CCNC(=O)N1CCc2cc(OC)c(OCCc3ccc(OC)c(N)c3)cc2C1c1ccc(C)cc1C (stereo not drawn),10.4%,3.09% (active),41.5%,30.1%,17.8%,29.1%,-7.76% (active),24.2%,6.47% (active),42.5%,4.33% (active),44%,22.6%,30.4%,56.1%,27.6%,22.9%,-5% (active),34.5%,29.3%
O=S(=O)(Oc1ccc(-c2nnc(Nc3ccccc3)s2)cc1)C(F)(F)C(F)(F)C(F)(F)C(F)(F)C(F)(F)C(F)(F)F,98.7%,109%,99.9%,101%,107%,110%,108%,90.8%,99.8%,105%,106%,99.1%,98.7%,98.2%,109%,103%,92.7%,99.5%,102%,-29.1% (active)
